The panel holds about 83,000 compounds, 20% with a hit somewhere; the sample as a whole holds those more often.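 48-hour exposure, single concentration, 96-well plates; percent growth endpoint where 0 means no net growth. Active: below 10.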 The source made the active and inactive calls.
How the values were obtained:
Assay in all cases: NCI-60 one-dose screen, 48 h (100 = growth as untreated, 0 = no growth, -100 = all killed)
NCI-H23 lung = test system: NCI-H23 lung
NCI-H226 lung = test system: NCI-H226 lung
NCI-H322M lung = test system: NCI-H322M lung
HOP-62 NSCLC = test system: HOP-62 NSCLC
NCI-H460 lung = test system: NCI-H460 lung
NCI-H522 lung = test system: NCI-H522 lung
A549/ATCC NSCLC = test system: A549/ATCC NSCLC
786-0 renal = test system: 786-0 renal
COLO 205 colon = test system: COLO 205 colon
DU-145 prostate = test system: DU-145 prostate
K-562 leukemia = test system: K-562 leukemia
MALME-3M melanoma = test system: MALME-3M melanoma
MDA-MB-231 breast = test system: MDA-MB-231 breast
RXF 393 renal = test system: RXF 393 renal
SF-268 CNS = test system: SF-268 CNS
SF-295 CNS = test system: SF-295 CNS
SF-539 CNS = test system: SF-539 CNS
UACC-257 melanoma = test system: UACC-257 melanoma
M14 melanoma = test system: M14 melanoma
HOP-92 NSCLC = test system: HOP-92 NSCLC

Measured: growth

CCC1(O)CC(OC2CC(N(C)C)C(OC3CC4OC5CC(=O)C(C)OC5OC4C(C)O3)C(C)O2)c2c(cc3c(c2O)C(=O)c2c(O)ccc(O)c2C3=O)C1C(=O)OC (configuration not stated)
active: NCI-H23 lung; 10 µM unless noted -52.5% | NCI-H226 lung; 10 µM unless noted -8.6% | NCI-H322M lung; 10 µM unless noted -32.4% | HOP-62 NSCLC; 10 µM unless noted -26% | NCI-H460 lung; 10 µM unless noted -26.3% | NCI-H522 lung; 10 µM unless noted -75.4% | A549/ATCC NSCLC; 10 µM unless noted 1.52% | 786-0 renal; 10 µM unless noted -35.6% | COLO 205 colon; 10 µM unless noted -52.1% | DU-145 prostate; 10 µM unless noted -12.7% | K-562 leukemia; 10 µM unless noted -39.7% | MALME-3M melanoma; 10 µM unless noted -95.3% | MDA-MB-231 breast; 10 µM unless noted -5.87% | RXF 393 renal; 10 µM unless noted -1.64% | SF-268 CNS; 10 µM unless noted -14.3% | SF-295 CNS; 10 µM unless noted -32.7% | SF-539 CNS; 10 µM unless noted -55.6% | UACC-257 melanoma; 10 µM unless noted -3.52% | M14 melanoma; 10 µM unless noted -95%

CC[n+]1c(-c2ccccc2)c2cc(N)ccc2c2ccc(N)cc21
active: NCI-H23 lung; 10 µM unless noted -9.43% | HOP-62 NSCLC; 10 µM unless noted 1.84% | NCI-H460 lung; 10 µM unless noted 3.56% | NCI-H522 lung; 10 µM unless noted -28.2% | COLO 205 colon; 10 µM unless noted -27.9% | DU-145 prostate; 10 µM unless noted 9.09% | MALME-3M melanoma; 10 µM unless noted -25% | RXF 393 renal; 10 µM unless noted -16.7% | SF-268 CNS; 10 µM unless noted -26.3% | SF-539 CNS; 10 µM unless noted -12.7% | UACC-257 melanoma; 10 µM unless noted -19.3%
inactive: NCI-H226 lung; 10 µM unless noted 25.2% | NCI-H322M lung; 10 µM unless noted 25.9% | A549/ATCC NSCLC; 10 µM unless noted 30.2% | 786-0 renal; 10 µM unless noted 15.6% | K-562 leukemia; 10 µM unless noted 39% | MDA-MB-231 breast; 10 µM unless noted 33.1% | SF-295 CNS; 10 µM unless noted 13.6% | M14 melanoma; 10 µM unless noted 33%

CCC(=O)OC1CCn2c1nc1c2C(=O)C(C)=C(N2CC2)C1=O (configuration not stated)
inactive: HOP-92 NSCLC; 10 µM 80.9% | MDA-MB-231 breast; 10 µM unless noted 71.7%
active: NCI-H23 lung; 10 µM unless noted -28.5% | NCI-H226 lung; 10 µM unless noted -23% | NCI-H322M lung; 10 µM unless noted -5.88% | HOP-62 NSCLC; 10 µM unless noted -29.4% | NCI-H460 lung; 10 µM unless noted -23.6% | NCI-H522 lung; 10 µM unless noted -43% | A549/ATCC NSCLC; 10 µM unless noted 2.51% | 786-0 renal; 10 µM unless noted -16.5% | COLO 205 colon; 10 µM unless noted -74.3% | K-562 leukemia; 10 µM unless noted 9.08% | MALME-3M melanoma; 10 µM unless noted -60.4% | RXF 393 renal; 10 µM unless noted -79.8% | SF-268 CNS; 10 µM unless noted 7.54% | SF-295 CNS; 10 µM unless noted 2.01% | SF-539 CNS; 10 µM unless noted -33.6% | UACC-257 melanoma; 10 µM unless noted -55.7% | M14 melanoma; 10 µM unless noted -58.1%

S=C(SSC(=S)N1CCCCC1)N1CCCCC1
active: NCI-H23 lung; 100 µM -5.33% | NCI-H460 lung; 100 µM -2.57% | HOP-92 NSCLC; 100 µM 9.88% | NCI-H522 lung; 100 µM -44.2% | 786-0 renal; 100 µM -3.71% | COLO 205 colon; 100 µM -69.1% | DU-145 prostate; 100 µM 9.68% | K-562 leukemia; 100 µM -13.7% | MALME-3M melanoma; 100 µM -76.9% | MDA-MB-231 breast; 100 µM -35.8% | RXF 393 renal; 100 µM -15.7% | SF-268 CNS; 100 µM 0.593% | SF-295 CNS; 100 µM 1.68% | SF-539 CNS; 100 µM -61.6% | M14 melanoma; 100 µM -49.6%
inactive: NCI-H23 lung; 10 µM 101% | NCI-H226 lung; 10 µM 104% | NCI-H226 lung; 100 µM 10.4% | NCI-H322M lung; 10 µM 102% | NCI-H322M lung; 100 µM 32% | HOP-62 NSCLC; 10 µM 110% | HOP-62 NSCLC; 100 µM 37.6% | NCI-H460 lung; 10 µM 91.9% | HOP-92 NSCLC; 10 µM 101% | NCI-H522 lung; 10 µM 87% | A549/ATCC NSCLC; 10 µM 93.3% | A549/ATCC NSCLC; 100 µM 26.1% | 786-0 renal; 10 µM 98.7% | COLO 205 colon; 10 µM 110% | DU-145 prostate; 10 µM 107% | K-562 leukemia; 10 µM 102% | MALME-3M melanoma; 10 µM 124% | MDA-MB-231 breast; 10 µM 104% | RXF 393 renal; 10 µM 114% | SF-268 CNS; 10 µM 101% | SF-295 CNS; 10 µM 97.3% | SF-539 CNS; 10 µM 104% | UACC-257 melanoma; 10 µM 87.7% | UACC-257 melanoma; 100 µM 40.5% | M14 melanoma; 10 µM 92.6%

Source: PubChem BioAssay (NCI)
